Targets with a hit are over-represented here; the source holds about 7,900 in all. About 0.6% of all pairs of compound and target were hits.
Tests used:
Assay in all cases: log2 fold change, soluble protein after heating vs DMSO (PISA); higher = thermal stabilisation; K562 cells, 10 uM, 30 min; active = over 0.2 and 3.5 SD of the protein, either way, in both replicates (recomputed)
bafetinib = compound: Cc1ccc(NC(=O)c2ccc(CN3CC[C@H](N(C)C)C3)c(C(F)(F)F)c2)cc1Nc1nccc(-c2cncnc2)n1 [bafetinib]
Summary of the method: (§1)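 K562 cells at 2×10^6 cells/mL were treated for 30 min with 10 μM compound, and aliquots were heated for 3 min over 48°C-58°C before pooling. Extraction used PBS with 0.5% NP-40 at 4°C, and soluble protein was the supernatant after 21,000xg for 90 min, measured by TMTpro 16plex LC-MS/MS with channel sums equalised. Thermal stability values, relative to control samples and from duplicates, are log2 fold changes.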

[1] = compound: Cc1cccc(CC(=O)N2CCc3c2ccc(-c2cn(C)c4ncnc(N)c24)c3F)n1
Summary of the method: as §1

nilotinib = compound: Cc1cn(-c2cc(NC(=O)c3ccc(C)c(Nc4nccc(-c5cccnc5)n4)c3)cc(C(F)(F)F)c2)cn1 [nilotinib]
Summary of the method: as §1

[2] = compound: Cc1nc(Nc2n[nH]c3c2CN(C(=O)N[C@H](CN(C)C)c2ccccc2)C3(C)C)c2sccc2n1
Summary of the method: as §1

dasatinib = compound: Cc1nc(Nc2ncc(C(=O)Nc3c(C)cccc3Cl)s2)cc(N2CCN(CCO)CC2)n1 [dasatinib]
Summary of the method: as §1

[3] = compound: Cc1ncc(-c2ccnc(Nc3ccc(S(C)(=O)=O)cc3)n2)n1C(C)C
Summary of the method: as §1

[4] = compound: Cn1cc(-c2ccc3c(c2)CCN3C(=O)Cc2cccc(C(F)(F)F)c2)c2c(N)ncnc21
Summary of the method: as §1

[5] = compound: Cn1cc(-c2ccc3nnc(C(F)(F)c4ccc5ncccc5c4)n3n2)cn1
Summary of the method: as §1

tipifarnib = compound: Cn1cncc1[C@@](N)(c1ccc(Cl)cc1)c1ccc2c(c1)c(-c1cccc(Cl)c1)cc(=O)n2C [tipifarnib]
Summary of the method: as §1

mubritinib = compound: FC(F)(F)c1ccc(/C=C/c2nc(COc3ccc(CCCCn4ccnn4)cc3)co2)cc1 [mubritinib]
Summary of the method: as §1

[6] = compound: NC(=O)Nc1cc(-c2cccc(F)c2)sc1C(=O)N[C@H]1CCCNC1
Summary of the method: as §1

[7] = compound: NC(=O)c1cnc(N[C@@H]2CCCC[C@@H]2N)nc1Nc1cccc(-n2nccn2)c1
Summary of the method: as §1

[8] = compound: NC1(c2ccc(-c3nc4ccn5c(=O)[nH]nc5c4cc3-c3ccccc3)cc2)CCC1
Summary of the method: as §1

[9] = compound: NCC(=O)Nc1ccc(-n2nc(C(F)(F)F)cc2-c2ccc3c(ccc4ccccc43)c2)cc1
Summary of the method: as §1

entinostat = compound: Nc1ccccc1NC(=O)c1ccc(CNC(=O)OCc2cccnc2)cc1 [entinostat]
Summary of the method: as §1

vorinostat = compound: O=C(CCCCCCC(=O)Nc1ccccc1)NO [vorinostat]
Summary of the method: as §1

citarinostat = compound: O=C(CCCCCCNC(=O)c1cnc(N(c2ccccc2)c2ccccc2Cl)nc1)NO [citarinostat]
Summary of the method: as §1

silmitasertib = compound: O=C(O)c1ccc2c(c1)nc(Nc1cccc(Cl)c1)c1ccncc12 [silmitasertib]
Summary of the method: as §1

[10] = compound: O=C1NC(=O)C(c2cnc3ccccn23)=C1c1cn2c3c(cc(F)cc13)CN(C(=O)N1CCCCC1)CC2
Summary of the method: as §1

[11] = compound: c1cc(OCCN2CCCCC2)cc(-c2n[nH]c3ccc(-c4nnc[nH]4)cc23)c1
Summary of the method: as §1

Measured: log2 fold change

PSMC2 (UniProt P35998)
UniProt P35998, sequence (P35998 whole entry, looked up): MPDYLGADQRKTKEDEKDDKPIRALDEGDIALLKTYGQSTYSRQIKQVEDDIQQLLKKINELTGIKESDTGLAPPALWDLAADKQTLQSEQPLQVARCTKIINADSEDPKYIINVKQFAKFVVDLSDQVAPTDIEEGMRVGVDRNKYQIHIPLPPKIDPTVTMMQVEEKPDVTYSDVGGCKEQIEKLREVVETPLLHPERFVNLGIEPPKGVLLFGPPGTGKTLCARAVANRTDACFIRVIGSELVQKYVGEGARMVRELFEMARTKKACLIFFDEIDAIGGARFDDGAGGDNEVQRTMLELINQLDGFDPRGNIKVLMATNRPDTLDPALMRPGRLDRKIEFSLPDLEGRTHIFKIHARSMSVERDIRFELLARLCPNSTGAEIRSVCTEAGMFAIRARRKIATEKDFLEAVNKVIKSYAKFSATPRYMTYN
inactive: bafetinib 0.081 | [1] 0.029 | nilotinib -0.019 | [2] 0.044 | dasatinib 0.034 | [3] -0.018 | [4] -0.126 | [5] -0.013 | tipifarnib 0.113 | mubritinib -0.031 | [6] 0.014 | [7] -0.013 | [8] 0.026 | [9] 0.091 | entinostat -0.025 | vorinostat -0.018 | citarinostat -0.04 | silmitasertib -0.015 | [10] 0.087 | [11] -0.086

POLR2B (UniProt P30876)
inactive: bafetinib 0.024 | [1] -0.005 | nilotinib 0.079 | [2] 0.054 | dasatinib -0.055 | [4] -0.054 | [5] -0.006 | tipifarnib -0.029 | mubritinib -0.014 | [6] -0.054 | [7] 0.059 | [8] -0.043 | [9] -0.106 | entinostat 0.061 | vorinostat -0.089 | citarinostat 0 | silmitasertib 0.1 | [10] 0.09 | [11] -0.065
active: [3] 0.324

PTRH2 (UniProt Q9Y3E5)
UniProt Q9Y3E5, sequence (Q9Y3E5 whole entry, looked up): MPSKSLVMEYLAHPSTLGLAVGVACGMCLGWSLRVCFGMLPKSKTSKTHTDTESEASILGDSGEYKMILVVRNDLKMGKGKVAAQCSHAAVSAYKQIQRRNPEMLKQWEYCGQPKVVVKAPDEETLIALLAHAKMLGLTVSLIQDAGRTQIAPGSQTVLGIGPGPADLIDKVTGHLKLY
inactive: bafetinib -0.022 | [1] 0.017 | nilotinib 0.039 | [2] -0.011 | dasatinib -0.004 | [3] 0.046 | [4] 0.044 | [5] -0.019 | tipifarnib 0.042 | mubritinib -0.009 | [6] -0.061 | [7] 0.018 | [8] -0.001 | [9] 0.004 | entinostat -0.016 | vorinostat -0.002 | citarinostat 0.047 | silmitasertib 0.007 | [10] -0.089 | [11] 0.005

PIP4K2A (UniProt P48426)
UniProt P48426, sequence (P48426 whole entry, looked up): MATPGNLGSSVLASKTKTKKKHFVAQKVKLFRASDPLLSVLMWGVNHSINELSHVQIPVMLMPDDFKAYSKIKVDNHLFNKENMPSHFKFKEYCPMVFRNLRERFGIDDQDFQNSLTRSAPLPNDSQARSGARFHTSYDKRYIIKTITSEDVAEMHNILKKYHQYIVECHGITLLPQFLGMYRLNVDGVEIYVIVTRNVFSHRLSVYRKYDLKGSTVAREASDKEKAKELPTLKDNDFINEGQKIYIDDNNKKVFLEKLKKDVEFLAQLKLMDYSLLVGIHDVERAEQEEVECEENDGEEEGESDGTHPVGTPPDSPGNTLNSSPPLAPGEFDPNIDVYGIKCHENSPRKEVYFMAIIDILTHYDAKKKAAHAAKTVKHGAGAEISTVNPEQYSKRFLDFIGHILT
active: [3] 0.588
inactive: bafetinib 0.283 | [1] 0.103 | nilotinib 0.077 | [2] 0.065 | dasatinib 0.048 | [4] 0.037 | [5] 0.181 | tipifarnib -0.081 | mubritinib -0.06 | [6] -0.026 | [7] 0.013 | [8] -0.086 | [9] 0.113 | entinostat 0.026 | vorinostat -0.037 | citarinostat 0.004 | silmitasertib 0.259 | [10] 0.057 | [11] -0.057

PPP4R3B (UniProt Q5MIZ7)
UniProt Q5MIZ7, sequence (Q5MIZ7 whole entry, looked up): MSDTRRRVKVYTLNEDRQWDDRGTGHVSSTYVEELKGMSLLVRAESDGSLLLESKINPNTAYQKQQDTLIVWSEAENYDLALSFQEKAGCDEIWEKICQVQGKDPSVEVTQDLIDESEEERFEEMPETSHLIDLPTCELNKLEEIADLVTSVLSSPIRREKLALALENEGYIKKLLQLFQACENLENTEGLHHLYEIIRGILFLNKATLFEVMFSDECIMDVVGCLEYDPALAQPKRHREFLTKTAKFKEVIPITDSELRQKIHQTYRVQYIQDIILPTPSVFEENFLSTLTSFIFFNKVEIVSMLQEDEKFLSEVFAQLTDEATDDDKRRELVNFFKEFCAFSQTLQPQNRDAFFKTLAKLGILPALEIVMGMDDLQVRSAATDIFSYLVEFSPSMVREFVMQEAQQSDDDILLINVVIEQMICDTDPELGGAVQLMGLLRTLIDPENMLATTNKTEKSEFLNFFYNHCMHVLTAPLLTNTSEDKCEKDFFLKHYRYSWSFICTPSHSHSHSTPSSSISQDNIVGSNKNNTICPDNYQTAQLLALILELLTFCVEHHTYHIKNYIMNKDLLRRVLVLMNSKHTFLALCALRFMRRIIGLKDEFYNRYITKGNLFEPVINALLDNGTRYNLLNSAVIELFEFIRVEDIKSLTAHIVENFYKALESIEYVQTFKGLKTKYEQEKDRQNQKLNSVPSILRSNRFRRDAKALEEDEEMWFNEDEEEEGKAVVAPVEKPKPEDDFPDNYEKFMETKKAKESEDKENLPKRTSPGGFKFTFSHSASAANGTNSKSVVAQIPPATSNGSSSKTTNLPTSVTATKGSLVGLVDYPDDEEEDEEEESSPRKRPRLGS
inactive: bafetinib -0.054 | [1] 0.116 | nilotinib -0.032 | [2] -0.006 | dasatinib -0.03 | [3] -0.013 | [4] 0.037 | [5] 0.054 | tipifarnib -0.041 | mubritinib 0.006 | [6] -0.068 | [7] -0.082 | [8] -0.069 | [9] -0.079 | entinostat 0.047 | vorinostat 0.089 | citarinostat 0.086 | silmitasertib 0.077 | [10] -0.1 | [11] 0.087

PMM1 (UniProt Q92871)
UniProt Q92871, sequence (Q92871 whole entry, looked up): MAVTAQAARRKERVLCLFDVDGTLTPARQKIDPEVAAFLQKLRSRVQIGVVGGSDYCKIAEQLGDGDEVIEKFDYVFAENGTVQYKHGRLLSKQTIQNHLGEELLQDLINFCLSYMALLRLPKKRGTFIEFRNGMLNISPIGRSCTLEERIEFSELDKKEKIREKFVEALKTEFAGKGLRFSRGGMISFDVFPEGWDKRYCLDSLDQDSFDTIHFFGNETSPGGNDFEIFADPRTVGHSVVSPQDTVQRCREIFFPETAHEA
inactive: bafetinib -0.2 | [1] 0.022 | [2] -0.152 | dasatinib -0.027 | [3] 0.003 | [4] 0.05 | [5] 0.025 | tipifarnib 0.134 | mubritinib 0.066 | [6] 0.005 | [7] 0.006 | [8] -0.01 | [9] 0.002 | entinostat -0.021 | vorinostat 0.113 | citarinostat 0.034 | silmitasertib -0.005 | [10] 0.004 | [11] -0.012
active: nilotinib -0.606

PDE4DIP isoform 4 (UniProt Q5VU43)
inactive: bafetinib 0.022 | [1] -0.071 | nilotinib -0.054 | [2] -0.113 | dasatinib 0.037 | [3] -0.027 | [4] 0.021 | [5] 0.021 | tipifarnib 0.038 | mubritinib 0.022 | [6] 0.113 | [7] -0.006 | [8] 0.009 | [9] 0.011 | entinostat 0.015 | vorinostat -0.025 | citarinostat 0.018 | silmitasertib -0.041 | [10] -0.03 | [11] -0.039

PSME4 (UniProt Q14997)
inactive: bafetinib 0.069 | [1] 0.141 | nilotinib -0.057 | [2] 0.016 | dasatinib -0.084 | [3] -0.098 | [4] 0.015 | [5] -0.006 | tipifarnib -0.036 | mubritinib 0.052 | [6] 0.047 | [7] -0.054 | [8] -0.204 | [9] -0.03 | entinostat 0.011 | vorinostat 0.127 | citarinostat 0.047 | silmitasertib -0.007 | [10] 0.02 | [11] -0.092

PCLAF (UniProt Q15004)
UniProt Q15004, sequence (Q15004 whole entry, looked up): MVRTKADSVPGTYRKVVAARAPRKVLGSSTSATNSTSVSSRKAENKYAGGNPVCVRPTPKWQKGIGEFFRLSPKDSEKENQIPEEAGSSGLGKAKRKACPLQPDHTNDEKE
inactive: bafetinib -0.015 | [1] -0.1 | nilotinib -0.027 | [2] 0.105 | dasatinib 0.065 | [3] -0.081 | [4] -0.112 | [5] -0.069 | tipifarnib -0.019 | mubritinib -0.095 | [6] -0.007 | [7] 0.035 | [8] 0.109 | [9] 0.012 | entinostat -0.04 | vorinostat -0.045 | citarinostat 0.035 | silmitasertib -0.009 | [10] 0.008 | [11] -0.066

PIK3CB (UniProt P42338)
UniProt P42338, sequence (P42338 whole entry, looked up): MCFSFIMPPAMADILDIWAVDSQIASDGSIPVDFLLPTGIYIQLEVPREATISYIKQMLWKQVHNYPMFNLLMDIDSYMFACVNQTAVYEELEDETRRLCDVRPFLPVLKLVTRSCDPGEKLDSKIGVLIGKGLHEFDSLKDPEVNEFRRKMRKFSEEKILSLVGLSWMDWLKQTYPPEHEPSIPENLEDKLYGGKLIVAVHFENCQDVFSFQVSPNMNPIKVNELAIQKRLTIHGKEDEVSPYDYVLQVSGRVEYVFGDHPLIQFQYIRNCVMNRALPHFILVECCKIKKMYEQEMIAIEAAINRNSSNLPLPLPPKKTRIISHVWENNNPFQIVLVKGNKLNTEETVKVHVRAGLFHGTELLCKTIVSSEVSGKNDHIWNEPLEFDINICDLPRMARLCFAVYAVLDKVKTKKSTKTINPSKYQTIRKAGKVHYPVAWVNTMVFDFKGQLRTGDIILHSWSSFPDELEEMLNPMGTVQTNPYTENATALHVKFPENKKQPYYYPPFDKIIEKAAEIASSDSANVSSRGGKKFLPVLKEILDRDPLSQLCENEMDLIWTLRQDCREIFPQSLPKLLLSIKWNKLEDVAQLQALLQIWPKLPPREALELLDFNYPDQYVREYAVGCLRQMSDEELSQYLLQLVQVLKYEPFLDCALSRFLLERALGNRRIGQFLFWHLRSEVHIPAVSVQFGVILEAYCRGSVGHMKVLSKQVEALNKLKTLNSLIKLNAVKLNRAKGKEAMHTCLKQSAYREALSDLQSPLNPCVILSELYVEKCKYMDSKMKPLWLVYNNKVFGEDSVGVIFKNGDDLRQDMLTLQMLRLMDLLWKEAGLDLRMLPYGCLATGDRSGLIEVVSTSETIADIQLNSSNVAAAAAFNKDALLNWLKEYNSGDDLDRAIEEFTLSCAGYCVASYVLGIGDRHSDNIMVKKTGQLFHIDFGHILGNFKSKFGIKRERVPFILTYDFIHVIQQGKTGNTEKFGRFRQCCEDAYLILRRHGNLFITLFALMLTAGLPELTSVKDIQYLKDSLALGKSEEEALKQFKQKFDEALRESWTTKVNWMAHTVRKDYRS
inactive: bafetinib -0.075 | [1] 0.028 | nilotinib -0.084 | [2] -0.056 | dasatinib -0.209 | [3] 0.034 | [4] -0.002 | [5] 0.049 | tipifarnib -0.105 | mubritinib 0.037 | [6] -0.057 | [7] -0.106 | [8] -0.008 | [9] -0.102 | entinostat 0.014 | vorinostat 0.001 | citarinostat 0.003 | silmitasertib -0.053 | [10] -0.039 | [11] -0.049

PDLIM7 (UniProt Q9NR12)
UniProt Q9NR12, sequence (Q9NR12 whole entry, looked up): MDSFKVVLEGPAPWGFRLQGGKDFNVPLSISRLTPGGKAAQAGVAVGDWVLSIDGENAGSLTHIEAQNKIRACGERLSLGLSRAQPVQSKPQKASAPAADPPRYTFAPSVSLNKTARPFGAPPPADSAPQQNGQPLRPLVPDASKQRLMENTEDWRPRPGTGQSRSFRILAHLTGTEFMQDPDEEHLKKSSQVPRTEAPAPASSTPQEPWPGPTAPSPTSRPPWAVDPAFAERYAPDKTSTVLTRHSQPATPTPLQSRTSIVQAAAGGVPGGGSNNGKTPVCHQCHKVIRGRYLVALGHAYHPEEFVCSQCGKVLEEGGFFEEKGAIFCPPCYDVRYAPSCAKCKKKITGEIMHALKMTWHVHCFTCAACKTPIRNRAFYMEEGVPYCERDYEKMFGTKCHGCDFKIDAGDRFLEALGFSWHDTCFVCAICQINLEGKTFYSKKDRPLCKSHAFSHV
inactive: bafetinib -0.01 | [1] 0.107 | nilotinib 0 | [2] -0.078 | dasatinib -0.036 | [3] -0.01 | [4] 0.006 | [5] -0.048 | tipifarnib -0.091 | mubritinib -0.042 | [6] 0.003 | [7] 0.009 | [8] 0.043 | [9] -0.042 | entinostat 0.011 | vorinostat 0.082 | citarinostat 0.037 | silmitasertib -0.017 | [10] 0.021 | [11] -0.026

PDS5B (UniProt Q9NTI5)
inactive: bafetinib 0.041 | [1] -0.139 | nilotinib -0.314 | [2] 0.04 | dasatinib -0.244 | [3] -0.031 | [4] 0.038 | [5] 0.147 | tipifarnib 0.054 | mubritinib 0.127 | [6] -0.07 | [7] -0.12 | [8] -0.043 | [9] -0.167 | entinostat -0.036 | vorinostat -0.043 | citarinostat 0.046 | silmitasertib 0.027 | [10] -0.08 | [11] 0.03

PSMB4 (UniProt P28070)
UniProt P28070, sequence (P28070 whole entry, looked up): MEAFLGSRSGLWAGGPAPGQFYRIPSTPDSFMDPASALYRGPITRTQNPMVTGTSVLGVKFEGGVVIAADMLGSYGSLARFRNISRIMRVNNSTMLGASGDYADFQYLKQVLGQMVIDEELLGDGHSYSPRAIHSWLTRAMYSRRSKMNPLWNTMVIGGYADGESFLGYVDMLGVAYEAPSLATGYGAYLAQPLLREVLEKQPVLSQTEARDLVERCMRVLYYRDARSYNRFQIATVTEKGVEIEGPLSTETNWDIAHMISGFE
inactive: bafetinib 0.051 | [1] -0.052 | nilotinib 0 | [2] 0.063 | dasatinib 0.076 | [3] -0.015 | [4] -0.03 | [5] 0.014 | tipifarnib 0.047 | mubritinib 0.009 | [6] 0.029 | [7] -0.01 | [8] 0.068 | [9] 0.01 | entinostat -0.036 | vorinostat -0.019 | citarinostat 0.008 | silmitasertib 0.002 | [10] 0.022 | [11] -0.014

PAK4 (UniProt O96013)
UniProt O96013, sequence (O96013 whole entry, looked up): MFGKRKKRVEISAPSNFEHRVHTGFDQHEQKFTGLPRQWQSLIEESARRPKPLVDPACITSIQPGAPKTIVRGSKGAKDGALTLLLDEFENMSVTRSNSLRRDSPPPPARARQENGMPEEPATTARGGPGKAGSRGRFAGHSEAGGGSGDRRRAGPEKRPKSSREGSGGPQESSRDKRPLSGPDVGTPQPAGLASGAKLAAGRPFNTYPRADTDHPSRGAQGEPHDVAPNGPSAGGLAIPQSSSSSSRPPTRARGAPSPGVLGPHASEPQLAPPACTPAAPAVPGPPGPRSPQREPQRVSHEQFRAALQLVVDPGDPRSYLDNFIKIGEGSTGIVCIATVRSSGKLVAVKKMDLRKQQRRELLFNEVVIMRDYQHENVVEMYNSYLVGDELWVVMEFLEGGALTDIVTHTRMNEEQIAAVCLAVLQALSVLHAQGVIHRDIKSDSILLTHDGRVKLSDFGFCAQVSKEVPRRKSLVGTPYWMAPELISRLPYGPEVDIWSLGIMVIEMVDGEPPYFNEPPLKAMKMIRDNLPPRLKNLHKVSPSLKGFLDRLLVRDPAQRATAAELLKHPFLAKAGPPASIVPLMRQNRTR
inactive: bafetinib -0.072 | [1] 0.011 | nilotinib -0.016 | dasatinib -0.068 | [3] 0.01 | [4] 0.04 | [5] 0.007 | tipifarnib 0.015 | mubritinib -0.092 | [6] 0.048 | [8] 0.015 | [9] -0.038 | entinostat -0.083 | vorinostat 0.01 | citarinostat 0.003 | silmitasertib 0.041 | [10] 0.017 | [11] -0.039
active: [2] 0.352 | [7] 0.388

PMM2 (UniProt O15305)
UniProt O15305, sequence (O15305 whole entry, looked up): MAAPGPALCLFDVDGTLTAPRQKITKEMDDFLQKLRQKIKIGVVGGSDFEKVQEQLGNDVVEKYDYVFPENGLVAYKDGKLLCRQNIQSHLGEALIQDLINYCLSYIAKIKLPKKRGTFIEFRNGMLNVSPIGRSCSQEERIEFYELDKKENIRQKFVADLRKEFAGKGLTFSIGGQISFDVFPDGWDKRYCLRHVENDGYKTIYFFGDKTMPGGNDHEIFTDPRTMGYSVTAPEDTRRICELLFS
inactive: bafetinib -0.098 | [1] 0.003 | [2] -0.054 | dasatinib -0.018 | [3] -0.015 | [4] 0.035 | [5] 0.013 | tipifarnib 0.018 | mubritinib 0.028 | [6] 0.022 | [7] 0.01 | [8] 0.016 | [9] -0.024 | entinostat -0.004 | vorinostat 0.007 | citarinostat 0.024 | silmitasertib -0.001 | [10] -0.05 | [11] -0.02
active: nilotinib -0.291

PPP1CA (UniProt P62136)
inactive: bafetinib -0.053 | [1] -0.001 | nilotinib -0.002 | [2] -0.006 | dasatinib 0.008 | [3] -0.011 | [4] 0.018 | [5] 0.065 | tipifarnib 0.023 | mubritinib 0.065 | [6] -0.036 | [7] -0.051 | [8] -0.019 | [9] -0.02 | entinostat -0.012 | vorinostat -0.023 | citarinostat 0.034 | silmitasertib 0 | [10] 0.007 | [11] -0.045

Reference: the supplement of paper PMC10849652
